# In ChEMBL document CHEMBL1961873, “Compounds: GSK PKIS; Assays: Nanosyn kinase panel” (2012):
# Tests used:
# [1] = target: T1, Inhibitor of nuclear factor kappa-B kinase subunit epsilon (Homo sapiens) (UniProt Q14164); conditions: at 1 µM;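 note: reported values are averaged percent inhibition figures against human IKKε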
# T1 sequence (whole entry): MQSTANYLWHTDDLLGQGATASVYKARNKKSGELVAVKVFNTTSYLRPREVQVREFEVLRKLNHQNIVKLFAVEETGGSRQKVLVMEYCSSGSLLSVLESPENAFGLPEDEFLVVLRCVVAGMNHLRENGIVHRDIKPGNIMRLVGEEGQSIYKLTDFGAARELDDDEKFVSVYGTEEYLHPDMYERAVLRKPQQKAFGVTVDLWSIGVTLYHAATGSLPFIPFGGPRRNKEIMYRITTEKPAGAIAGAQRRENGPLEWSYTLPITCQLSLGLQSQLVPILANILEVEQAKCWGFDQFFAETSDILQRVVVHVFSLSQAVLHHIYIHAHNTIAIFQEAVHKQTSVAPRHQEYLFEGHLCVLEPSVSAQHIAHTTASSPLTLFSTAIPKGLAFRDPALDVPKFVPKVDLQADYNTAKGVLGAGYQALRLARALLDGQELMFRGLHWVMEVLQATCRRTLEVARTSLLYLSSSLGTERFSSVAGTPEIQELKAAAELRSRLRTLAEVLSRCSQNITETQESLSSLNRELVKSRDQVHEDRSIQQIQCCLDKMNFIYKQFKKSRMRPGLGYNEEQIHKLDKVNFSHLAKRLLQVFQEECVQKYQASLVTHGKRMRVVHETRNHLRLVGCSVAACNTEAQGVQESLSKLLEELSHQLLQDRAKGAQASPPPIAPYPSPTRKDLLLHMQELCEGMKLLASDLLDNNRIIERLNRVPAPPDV
# [2] = target: T2, Serine/threonine-protein kinase Nek1 (Homo sapiens) (UniProt Q96PY6); conditions: at 0.1 µM
# T2 sequence (whole entry): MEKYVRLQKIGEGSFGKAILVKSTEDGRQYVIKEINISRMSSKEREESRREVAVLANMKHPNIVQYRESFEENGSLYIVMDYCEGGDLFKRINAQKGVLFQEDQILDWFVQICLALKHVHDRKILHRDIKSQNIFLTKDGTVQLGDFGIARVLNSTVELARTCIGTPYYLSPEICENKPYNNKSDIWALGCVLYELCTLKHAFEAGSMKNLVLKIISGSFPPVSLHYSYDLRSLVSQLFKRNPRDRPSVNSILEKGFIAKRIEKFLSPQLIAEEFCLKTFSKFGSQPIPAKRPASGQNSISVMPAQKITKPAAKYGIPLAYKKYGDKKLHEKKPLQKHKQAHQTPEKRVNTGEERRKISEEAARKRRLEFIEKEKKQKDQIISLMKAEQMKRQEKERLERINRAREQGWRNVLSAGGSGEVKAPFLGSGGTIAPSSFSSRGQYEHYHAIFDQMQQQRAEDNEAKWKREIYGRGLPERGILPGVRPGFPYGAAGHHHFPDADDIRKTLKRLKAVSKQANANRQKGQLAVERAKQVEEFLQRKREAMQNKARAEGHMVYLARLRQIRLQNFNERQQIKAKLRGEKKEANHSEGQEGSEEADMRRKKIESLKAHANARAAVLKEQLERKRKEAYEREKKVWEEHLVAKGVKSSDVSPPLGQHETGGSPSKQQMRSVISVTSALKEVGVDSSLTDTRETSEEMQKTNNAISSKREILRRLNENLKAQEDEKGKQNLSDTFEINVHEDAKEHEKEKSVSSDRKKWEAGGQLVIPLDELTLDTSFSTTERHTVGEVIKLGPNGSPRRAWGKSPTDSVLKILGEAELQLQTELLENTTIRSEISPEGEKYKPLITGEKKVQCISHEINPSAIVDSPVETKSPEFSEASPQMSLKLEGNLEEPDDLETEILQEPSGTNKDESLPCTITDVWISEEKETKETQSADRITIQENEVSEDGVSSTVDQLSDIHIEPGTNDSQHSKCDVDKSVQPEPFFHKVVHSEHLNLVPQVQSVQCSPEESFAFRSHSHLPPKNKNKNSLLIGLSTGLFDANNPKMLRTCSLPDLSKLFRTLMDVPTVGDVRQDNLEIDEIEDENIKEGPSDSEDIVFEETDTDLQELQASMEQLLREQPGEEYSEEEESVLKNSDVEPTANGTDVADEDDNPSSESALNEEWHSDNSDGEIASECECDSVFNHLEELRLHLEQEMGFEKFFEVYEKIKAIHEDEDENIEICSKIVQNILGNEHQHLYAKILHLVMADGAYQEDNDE
# [3] = target: T2, Serine/threonine-protein kinase Nek1 (Homo sapiens); conditions: at 1 µM
# [4] = target: T3, Serine/threonine-protein kinase Nek2 (Homo sapiens) (UniProt P51955); conditions: at 0.1 µM
# T3 sequence (whole entry): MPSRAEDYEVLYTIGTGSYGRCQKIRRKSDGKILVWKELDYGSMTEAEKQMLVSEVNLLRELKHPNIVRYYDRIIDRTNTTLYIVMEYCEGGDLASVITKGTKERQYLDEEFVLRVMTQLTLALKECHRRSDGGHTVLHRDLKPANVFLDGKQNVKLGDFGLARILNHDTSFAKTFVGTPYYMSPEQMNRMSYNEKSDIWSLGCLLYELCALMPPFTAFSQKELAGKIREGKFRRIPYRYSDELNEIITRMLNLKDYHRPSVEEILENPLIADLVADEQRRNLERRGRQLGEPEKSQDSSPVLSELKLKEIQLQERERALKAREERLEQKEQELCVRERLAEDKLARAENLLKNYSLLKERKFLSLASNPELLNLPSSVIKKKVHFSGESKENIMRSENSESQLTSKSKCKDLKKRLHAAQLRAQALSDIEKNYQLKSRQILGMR
# [5] = target: T3, Serine/threonine-protein kinase Nek2 (Homo sapiens); conditions: at 1 µM
# [6] = target: Serine/threonine-protein kinase Nek6 (Homo sapiens) (UniProt Q9HC98); conditions: at 0.1 µM
# Sequence of Serine/threonine-protein kinase Nek6 (Homo sapiens) (Q9HC98 whole entry): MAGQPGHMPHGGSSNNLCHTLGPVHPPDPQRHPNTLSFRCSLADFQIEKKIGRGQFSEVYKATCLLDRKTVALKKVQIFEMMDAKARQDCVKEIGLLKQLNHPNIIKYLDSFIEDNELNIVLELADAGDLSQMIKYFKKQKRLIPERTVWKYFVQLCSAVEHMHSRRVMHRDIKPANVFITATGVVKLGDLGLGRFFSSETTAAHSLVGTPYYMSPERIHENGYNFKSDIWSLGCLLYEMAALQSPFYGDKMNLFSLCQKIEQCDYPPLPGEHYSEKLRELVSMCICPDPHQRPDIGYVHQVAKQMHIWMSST
# [7] = target: Serine/threonine-protein kinase Nek6 (Homo sapiens) (UniProt Q9HC98); conditions: at 1 µM
# [8] = target: Serine/threonine-protein kinase Nek7 (Homo sapiens) (UniProt Q8TDX7); conditions: at 0.1 µM
# Sequence of Serine/threonine-protein kinase Nek7 (Homo sapiens) (Q8TDX7 whole entry, looked up): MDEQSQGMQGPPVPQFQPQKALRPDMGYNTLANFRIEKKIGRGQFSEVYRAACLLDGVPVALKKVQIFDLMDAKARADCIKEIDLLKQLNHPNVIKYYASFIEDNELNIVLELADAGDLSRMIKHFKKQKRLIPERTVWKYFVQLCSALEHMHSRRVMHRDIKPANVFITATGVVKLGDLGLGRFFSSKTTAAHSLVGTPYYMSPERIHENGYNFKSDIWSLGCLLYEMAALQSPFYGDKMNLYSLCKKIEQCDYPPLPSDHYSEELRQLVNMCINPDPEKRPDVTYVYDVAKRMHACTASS
# [9] = target: Serine/threonine-protein kinase Nek7 (Homo sapiens) (UniProt Q8TDX7); conditions: at 1 µM
# [10] = target: T4, Serine/threonine-protein kinase Nek9 (Homo sapiens) (UniProt Q8TD19); conditions: at 0.1 µM;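 note: reported value is the mean percent inhibition of NEK9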
# T4 sequence (whole entry): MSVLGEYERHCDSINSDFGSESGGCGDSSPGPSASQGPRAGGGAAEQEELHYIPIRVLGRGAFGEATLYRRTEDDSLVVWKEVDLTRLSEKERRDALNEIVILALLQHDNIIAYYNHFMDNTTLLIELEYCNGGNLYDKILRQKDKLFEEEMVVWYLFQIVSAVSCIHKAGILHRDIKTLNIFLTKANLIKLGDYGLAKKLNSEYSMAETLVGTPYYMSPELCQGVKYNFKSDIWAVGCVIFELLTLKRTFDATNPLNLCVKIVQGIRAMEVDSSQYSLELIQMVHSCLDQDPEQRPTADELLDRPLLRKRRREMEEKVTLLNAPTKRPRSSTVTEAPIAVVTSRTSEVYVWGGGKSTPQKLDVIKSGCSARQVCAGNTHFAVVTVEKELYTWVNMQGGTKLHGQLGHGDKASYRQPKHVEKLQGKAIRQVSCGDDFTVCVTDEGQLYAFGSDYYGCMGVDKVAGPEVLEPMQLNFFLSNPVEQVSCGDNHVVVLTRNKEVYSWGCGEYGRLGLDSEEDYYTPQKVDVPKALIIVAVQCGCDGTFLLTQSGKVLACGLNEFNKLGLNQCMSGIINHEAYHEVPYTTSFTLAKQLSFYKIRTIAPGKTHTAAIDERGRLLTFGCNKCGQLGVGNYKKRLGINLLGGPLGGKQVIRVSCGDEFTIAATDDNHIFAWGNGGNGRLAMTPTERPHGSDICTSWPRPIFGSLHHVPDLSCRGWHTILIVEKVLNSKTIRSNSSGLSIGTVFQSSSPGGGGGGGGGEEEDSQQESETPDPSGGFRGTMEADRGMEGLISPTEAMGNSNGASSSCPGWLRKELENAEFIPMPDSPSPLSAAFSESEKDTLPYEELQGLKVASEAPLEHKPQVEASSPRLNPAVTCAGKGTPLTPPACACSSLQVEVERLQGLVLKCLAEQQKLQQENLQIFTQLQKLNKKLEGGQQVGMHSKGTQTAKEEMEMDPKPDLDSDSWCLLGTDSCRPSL
smiles,measurement,setting,value
Cc1ccc(C(=O)NC2CCCCC2)cc1-c1ccc(C(=O)NCC2CC2)cc1,inhibition,[1],0.57%
same,inhibition,[2],1.91%
same,inhibition,[3],1.48%
same,inhibition,[4],3.04%
same,inhibition,[5],3.36%
same,inhibition,[6],3.51%
same,inhibition,[7],-2.96%
same,inhibition,[8],4.39%
same,inhibition,[9],3.76%
same,inhibition,[10],-0.48%
